Records with an inconclusive call do not appear. Calls of active or inactive are those of the source. Rule for the calls: active = hit-call score of the fitted dose curve at least 0.9, where 1 is the maximum; inconclusive = response in the unintended direction; inactive = score below 0.9.
read-out: Glyceraldehyde-3-phosphate dehydrogenase (Homo sapiens) (UniProt P04406); assay: CLD_GAPDH_6hr: CellzDirect (CLD) Gene Expression Assay for Baseline Control (Glyceraldehyde 3-phosphate dehydrogenase) at 6 hours (AID 2283681);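 note: active means increased signal relative to DMSO vehicle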
Method: CLD_6hr is a cell-based, multiplexed-readout assay that uses hepatocyte, a human liver primary cell, with measurements taken at 6 hours after chemical dosing in a 96-well plate.CLD_GAPDH_6hr is one of 16 assay component(s) measured or calculated from the CLD_6hr assay. It is designed to make measurements of mRNA induction, a form of inducible reporter, as detected with chemiluminescence signals by Quantitative Nuclease Protection Assay (qNPA) technology.Data from the assay component CLD_GAPDH_6hr was analyzed at the endpoint, CLD_GAPDH_6hr, in the positive analysis fitting direction relative to DMSO as the negative control and baseline of activity. Using a type of inducible reporter, gain-of-signal activity can be used to understand changes in the reporter gene as they relate to the gene GAPDH. Furthermore, this assay endpoint can be referred to as a secondary readout, because this assay has produced multiple assay endpoints where this one serves a background control function. To generalize the intended target to other relatable targets, this assay endpoint is annotated to the background measurement intended target family, where subfamily is baseline control.
Human hepatocyte cultures were treated daily for two consecutive days with fresh dosing solutions containing appropriate concentrations of the 320 ToxCast chemicals (chemical identities were blinded to CellzDirect and other ToxCast collaborators), vehicle control (0.2% DMSO), and positive control inducers as summarized in Table 1. Due to the large number of treatment groups and chemicals examined, the ToxCast chemicals were divided into two groups (spanning two independent cultures of hepatocytes from separate donor preparations (Hu778: ToxCast plates 1 and 2; Hu776: ToxCast plates 3 and 4). Each preparation of human hepatocyte cultures was treated with respective vehicle control, medium only control, set of six positive controls/reference chemicals for the five hepatic receptor pathways, and a subset of eight of the ToxCast chemicals (indoxacarb, pyrithiobac-sodium, norflurazon, cyhalofop-butyl, methomyl, thiram, acetochlor, and propiconazole). These replicate data, coupled with internal replicates designed within the blinded ToxCast chemical library, provided additional data to evaluate interindividual differences between hepatocyte preparations and their potential impact on chemical profiles.Cell morphology and integrity were evaluated using phase-contrast microscopy as an indicator of hepatocyte cell health (Tyson & Green, 1987). Cultures for each treatment group (i.e., media, vehicle [0.2% DMSO], positive control inducers [multiple concentrations], and the ToxCast chemicals [multiple concentrations]) were observed and cell morphology was assessed relative to vehicle control cultures at each harvest time point (0, 6, 24, or 48 h). […] Images were evaluated at the conclusion of the study to assess changes in cell integrity and account for the effects of chemical exposure on uncharacteristic changes in concentration-dependent gene expression profiles. The results from these determinations of apparent cytotoxicity were annotated (yes/no) alongside the corresponding qNPA data for reference.At the conclusion of each treatment period, hepatocyte cultures (96-well) were washed with 1 volume of HBSS, lysed by addition of 25 ul ArrayPlate lysis buffer (HTG, Tucson, AZ), and 70 ul/well of Denaturation Oil, denatured by incubation at 95C for 10 min, and frozen at approximately -70C until analysis by nuclease protection assay (qNPA) (Roberts et al., 2007). For qNPA analysis, cell lysates were thawed at 50C for approximately 30 min, qNPA probes were added, and samples were incubated at 95C for 10 min to begin the detection process by denaturing the target RNA, dissociating the duplexes and secondary structure hybridization. At the conclusion of the hybridization period, S1 nuclease reagent was added to each sample to digest all nonprotected nucleotides at 50C for 60-90 min. […]

Glyceraldehyde-3-phosphate dehydrogenase (Homo sapiens), sequence (P04406 whole entry, looked up): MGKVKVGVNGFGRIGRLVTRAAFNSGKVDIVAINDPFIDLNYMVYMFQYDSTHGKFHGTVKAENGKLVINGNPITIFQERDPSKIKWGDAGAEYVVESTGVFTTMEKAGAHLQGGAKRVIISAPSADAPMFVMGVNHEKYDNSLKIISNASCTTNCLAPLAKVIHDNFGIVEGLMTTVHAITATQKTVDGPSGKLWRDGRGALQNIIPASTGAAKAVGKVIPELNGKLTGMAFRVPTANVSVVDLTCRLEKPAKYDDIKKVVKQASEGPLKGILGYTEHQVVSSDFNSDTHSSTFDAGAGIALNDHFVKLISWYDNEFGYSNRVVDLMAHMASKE

SMILES	outcome
COP(=O)(OC)OC=C(Cl)Cl	inactive
O=[N+]([O-])/N=C1\NCCN1Cc1ccc(Cl)nc1	inactive
O=S1OCC2C(CO1)C1(Cl)C(Cl)=C(Cl)C2(Cl)C1(Cl)Cl (stereo not drawn)	inactive
CC1(C)C(C=C(Cl)Cl)C1C(=O)OC(C#N)c1ccc(F)c(Oc2ccccc2)c1 (stereo not drawn)	inactive
[2H]C1([2H])[n+]2ccccc2-c2cccc[n+]2C1([2H])[2H]	inactive
Oc1ccc(Cl)cc1Cc1ccccc1	inactive
CC(C)(C)C(O)/C(=C\c1ccc(Cl)cc1Cl)n1cncn1 (stereo not drawn)	inactive
O=C1c2ccccc2C(=O)N1SC(Cl)(Cl)Cl	inactive
O=C(O)COc1ccc(Cl)cc1Cl	inactive
CCOCN(C(=O)CCl)c1c(C)cccc1CC	inactive
OCCOc1ccccc1	inactive
Clc1ccccc1-c1nnc(-c2ccccc2Cl)nn1	inactive
CC(C)N(C(=O)COc1nnc(C(F)(F)F)s1)c1ccc(F)cc1	inactive
CNC(=O)CSP(=S)(OC)OC	inactive
Oc1cc(Cl)ccc1Oc1ccc(Cl)cc1Cl	inactive
CCC(C)(C)C(=O)OC1=C(c2ccc(Cl)cc2Cl)C(=O)OC12CCCCC2	inactive
CNC(=O)Oc1cccc(N=CN(C)C)c1	inactive

SMILES	outcome
CC(C)(C)C(O)C(Oc1ccc(Cl)cc1)n1cncn1 (stereo not drawn)	inactive
CCS(=O)(=O)c1cccnc1S(=O)(=O)NC(=O)Nc1nc(OC)cc(OC)n1	inactive
C[C@H]1[C@H](c2ccc(Cl)cc2)SC(=O)N1C(=O)NC1CCCCC1	inactive
Cc1cc(C)nc(NC(=O)NS(=O)(=O)c2ccccc2C(=O)OC2COC2)n1	inactive
CNC(=O)Oc1ccccc1OC(C)C	inactive
O=C(O)CCCOc1ccc(Cl)cc1Cl	inactive
O=[N+]([O-])c1c(Cl)c(Cl)c(Cl)c(Cl)c1Cl	inactive
CCOc1nc(NC)nc(NC(=O)NS(=O)(=O)c2ccccc2C(=O)OC)n1	inactive
COC(=O)c1ccccc1S(=O)(=O)NC(=O)Nc1nc(C)nc(OC)n1	inactive
CCCN(CCOc1c(Cl)cc(Cl)cc1Cl)C(=O)n1ccnc1	inactive
COC(=O)c1ccccc1S(=O)(=O)NC(=O)N(C)c1nc(C)nc(OC)n1	inactive
CC[C@H](C)[C@H]1O[C@]2(C=C[C@@H]1C)C[C@@H]1C[C@@H](C/C=C(\C)[C@@H](O[C@H]3C[C@H](OC)[C@@H](O[C@H]4C[C@H](OC)[C@@H](O)[C@H](C)O4)[C@H](C)O3)[C@@H](C)/C=C/C=C3\CO[C@@H]4[C@H](O)C(C)=C[C@@H](C(=O)O1)[C@]34O)O2 (tested in a mixture with another compound)	inactive
N#CN	inactive
CN1CSC(=S)N(C)C1	inactive
COc1cc(OC)nc(NC(=O)NS(=O)(=O)c2cc(NC=O)ccc2C(=O)N(C)C)n1	inactive
O=C(O)C(F)(F)C(F)(F)C(F)(F)C(F)(F)C(F)(F)C(F)(F)C(F)(F)F	inactive
